Screening data as filed in PubChem BioAssay.
The entries come from a sample that favours hits as a whole.
Tb PYK inh – qHTS of Trypanosoma Brucei Inhibitors; pyruvate kinase (Trypanosoma brucei), Q57TT1; TbPYK enzyme, Kinase-Glo Plus ATP luminescence, 45 min; Potency, µM (top dose mostly 76.8 µM), for inactives: top-dose activity, negative = inhibition, usual class: inhibitors; 410,000 tested, 0.12% active; note: potency is the fitted concentration of half-maximal effect; % is set by controls: 0 for no effect and ±100 for the full control effect; nearly all actives have a fitted effect of over 50% in size
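Quantitative HTS: titrated library compounds versus trypanosomal pyruvate kinase in TEA buffer (pH 7.2) containing KCl, MgCl2, BSA and Tween-20. Reactions were initiated with ADP, 130 uM final. Kinase-Glo Plus luminescence was read after 45 min at RT.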
LmPK inh – qHTS Assay for Inhibitors of Leishmania Mexicana Pyruvate Kinase (LmPK) | Q27686 | purified LmPK, Kinase-Glo ATP luminescence, 1 h | Potency, µM (doses to about 57.5 µM), without a hit: at the top dose activity change, negative = inhibition, hits mostly inhibitors | 290,000 tested, 0.37% active | AID 1721, 2009; note: potency is the fitted concentration of half-maximal effect; % is set by controls: 0 for no effect and ±100 for the full control effect
Target sequence (Q27686 whole entry, looked up): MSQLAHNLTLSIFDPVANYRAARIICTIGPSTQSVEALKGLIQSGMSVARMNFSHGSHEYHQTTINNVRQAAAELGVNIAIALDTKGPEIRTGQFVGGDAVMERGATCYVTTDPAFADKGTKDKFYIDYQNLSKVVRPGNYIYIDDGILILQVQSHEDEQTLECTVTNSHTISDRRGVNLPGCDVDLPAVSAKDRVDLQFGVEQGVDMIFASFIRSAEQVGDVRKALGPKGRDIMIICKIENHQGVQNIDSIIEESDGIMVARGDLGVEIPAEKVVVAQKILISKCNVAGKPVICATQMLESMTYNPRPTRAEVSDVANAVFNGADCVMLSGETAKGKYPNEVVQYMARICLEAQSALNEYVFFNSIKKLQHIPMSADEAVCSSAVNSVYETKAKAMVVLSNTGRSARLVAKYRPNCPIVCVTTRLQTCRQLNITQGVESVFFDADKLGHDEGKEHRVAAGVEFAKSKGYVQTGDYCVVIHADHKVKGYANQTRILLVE
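Pyruvate kinase activity monitored as ATP production (luciferase luminescence). Conditions: 0.1 nM enzyme, 0.5 mM PEP, 0.1 mM ADP, 1 h, RT; normalized against uninhibited and no-enzyme wells.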
Cycloheximide cs – Cycloheximide Counterscreen for Small Molecule Inhibitors of Shiga Toxin. cell reporter, cycloheximide protein synthesis inhibition counterscreen. max response, %. 300,000 tested, 12% active. AID 2314, 2010; in the data active = max response mostly above about 13%, no sharp cut-off; inactive = mostly below about 14%; note: read at 38.3 µM for the half of the compounds with a filed dose; 0% is about no effect
Sm TGR block – qHTS Assay for the Inhibitors of Schistosoma Mansoni Peroxiredoxins. Schistosoma mansoni thioredoxin glutathione reductase (TGR), Q962Y6. Potency, µM (series often up to 114 µM), for inactives: at the top dose activity change, negative = inhibition, usual class: inhibitors. purified TGR, DTNB reduction, TNB absorbance 405 nm. 360,000 tested, 3% active; note: potency is the fitted concentration of half-maximal effect; % is set by controls: 0 for no effect and ±100 for the full control effect; nearly all actives have a fitted effect of over 60% in size
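First, TGR (20 nM dispensed) and NADPH were mixed with compound. Second, a 15 min room-temperature incubation followed. Third, further NADPH and then DTNB were added to start the reaction. Finally, TNB absorbance was monitored kinetically.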
Shiga toxin inh – A qHTS for Small Molecule Inhibitors of Shiga Toxin; Vero cells, Shiga toxin protein synthesis inhibition reporter; inhibition, % at 38.7 µM; 290,000 tested, 9.2% active; in the data active = inhibition mostly above about 28%, no sharp cut-off; inactive = mostly below about 43%; note: 0% is about no effect
Giardia FBPA inh – qHTS Assay for Inhibitors of Fructose-1,6-bisphosphate Aldolase from Giardia Lamblia; A8B2U2; purified Giardia FBPA; Potency, µM (series often up to 59.6 µM), inactives show at the top dose activity, negative = inhibition, actives largely listed as inhibitors; 290,000 tested, 0.71% active; note: potency is the fitted concentration of half-maximal effect; % is set by controls: 0 for no effect and ±100 for the full control effect; nearly all actives have a fitted effect of over 55% in size
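40 nM FBPA preincubated 10 min at RT with compound (up to 57.5 uM final), then substrate plus GAPDH/TPI/NAD/arsenate coupling and diaphorase/resazurin added. Fluorescence read after 20 min at RT, 525/598 nm.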
Starred values were filed as active, the others as inactive; ? = inconclusive; . = no result shown; [ ] = remark or other dose. Unless noted, calls come from the whole dose curve; as a rule, active = well fitted curve in the direction sought with a large enough effect; inconclusive = small, poorly fitted or top-dose-only effect, or another doubt; inactive = no such curve, though single readings can be large; an effect the other way counts as inactive or inconclusive.

SMILES | Tb PYK inh | LmPK inh | Cycloheximide cs | Sm TGR block | Shiga toxin inh | Giardia FBPA inh
C=C(C(C)=O)C(O)c1ccco1 (stereo not drawn) | . | . | . | . | . | -30%
O=C(COc1ccc2ccccc2c1)Nc1nnc(-c2ccco2)s1 | 5% | 3% | -1 | -31% | 4 | 3%
COc1cccc(OCc2nc(-c3ccc(Br)o3)no2)c1 | 3% | 3% | 28* | -9% | 48 | -2%
CCOC(=O)c1c(C)c(-c2ccccc2)n(CC(=O)Nc2cccc(C)c2C)c1C | 3% | . | . | 9% | . | .
CCCC(C)(C)C(=O)N1CCC1(C)C(=O)Nc1cccc2ccccc12 (stereo not drawn) | 3% | . | . | . | . | .
O=C(Cn1cnc2c(oc3ccccc32)c1=O)N1CCCC1 | 4% | -3% | 32* | -2% | 64* | 0%
CCc1ccc(OCc2nnc(NC(=O)c3cccs3)s2)cc1 | 3% | 5% | -2 | 8% | -10 | 3%
COC(=O)c1ccc(NC(=S)NN2CCCCC2c2cccnc2)cc1 (stereo not drawn) | 4% | 2% | 14* | -10% | 33 | -19%
Cc1c(Cl)cccc1NC(=S)NCc1ccco1 | -5% | 4% | 2 | ? | -7 | 0%
CCCCC1=CC2=C(c3ccco3)C(=O)C(C)(OC(=O)c3ccc(OC)cc3)C(=O)C2=CN1CCCCO (stereo not drawn) | -8% | -7%[11.5 µM] | -2 | ? | -3 | ?
C=CCc1c(C)[nH]c2c(OC)cccc2c1=S | ? | 2µM* | -3 | 3% | -6 | -27%
COC(=O)c1[nH]c(C)c(/C(O)=C2\C(=O)C(=O)N(CCN(C)C)C2c2ccco2)c1C (stereo not drawn) | -4% | 3% | -1 | ? | 10 | -26%
COc1cc(CNCCCCO)ccc1OCc1ccccc1F | 3% | 1% | 18* | 12% | 57* | -1%
O=C(O)c1cc2c(s1)-c1ccccc1CC2 | 4% | -6% | -2 | -17% | -5 | 10%
O=C(COc1ccc(Br)cc1)Nc1ccc(Cc2ccncc2)cc1 | 2% | 3% | 1 | 0% | 16 | 7%
COC(=O)Cc1c(C)c2ccc(OC(C)C)cc2oc1=O | 5% | -1% | 48* | 12% | 96* | 0%
Cc1cc(C(=O)COC(=O)CNC(=O)c2ccco2)c(C)n1Cc1ccco1 | 5% | -3% | 11 | -21% | 12 | 1%
CC1(c2nnc(-c3cccc(Cl)c3)o2)CC(c2cccc(Cl)c2)=NO1 (stereo not drawn) | -7% | . | . | . | . | .
COCCOC(=O)/C(=C\c1cc(C(C)(C)C)c(O)c(C(C)(C)C)c1)C(C)=O | 1% | -2% | 1 | 40µM* | 1 | -4%
CCc1cc(C(=O)Nc2c(C)nn(Cc3ccc(C)cc3)c2C)no1 | 1% | . | . | 1% | . | .
O=C(Nc1ccc2[nH]c(=O)c(=O)[nH]c2c1)c1cccc(F)c1 | 3% | . | . | 5% | . | .
CC(C)[C@H](NC(=O)[C@@H](Cc1c[nH]c2ccccc12)NC(=O)[C@H](Cc1ccc(O)cc1)NC(=O)[C@@H](N)CC(=O)O)C(=O)N[C@H](Cc1c[nH]c2ccccc12)C(=O)N[C@H](Cc1c[nH]c2ccccc12)C(=O)N[C@@H](CCCCN)C(N)=O | . | . | -3 | . | -4 | 5%
N#C/C(=C/c1ccc(OC(=O)c2ccc(Br)s2)cc1)c1nc2ccccc2[nH]1 | -2% | . | . | . | . | .
C/C(Cc1ccccc1)=N\NC(=O)c1ccccn1 | 0% | 1% | 53* | 4% | 89* | 8%
CCc1cccc(NC(=O)Cn2cc(C(=O)c3ccncc3)c(=O)c3cc(C)c(C)cc32)c1 | -4% | . | . | -6% | . | .
SMILES | Tb PYK inh | LmPK inh | Cycloheximide cs | Sm TGR block | Shiga toxin inh | Giardia FBPA inh
Cc1nn(-c2ccccc2)c(Cl)c1/C=N/NC(=O)c1cccc(S(=O)(=O)N2CCCC2)c1 | -3% | 0% | -3 | -9% | 15 | 11%
COC(=O)[C@H]1[C@H](CCc2ccccc2)NC(=O)N(Cc2ccccc2)[C@@H]1C | -3% | -3%[11.5 µM] | . | . | . | 4%[12.9 µM]
CC(C)N(Cc1ccccc1)c1ncnc2c1nnn2C | 2% | . | . | 0% | . | .
COc1ccccc1-c1cnn2c(NC3CCCC3)cc(C)nc12 | -12% | -1% | 38* | 12% | 125* | 4%
O=C(/C=C/c1ccc(-c2ccccc2[N+](=O)[O-])o1)c1ccc(F)cc1 | -1% | 1% | 43* | 9% | 64* | -21%
Oc1ccc(O)c(Cc2nc3ccccc3s2)c1 | -15% | -2% | 32* | 50µM* | 43* | -2%
O=c1c(-c2ccc3c(c2)OCCO3)coc2cc(OC3OC(CO)C(O)C(O)C3O)ccc12 (stereo not drawn) | 4% | -7% | 40* | 6% | 54* | 0%
COc1ccc(N=C2S/C(=C\c3cc(C)n(C)c3C)C(=O)N2C)cc1 | -14% | -3% | -1 | 50µM* | -13 | -15%
CCOC(=O)c1ccccc1NC(=O)CSc1nccn1Cc1ccco1 | -14% | . | . | ? | . | .
Cc1c(C)n(CCc2ccccc2)c2ncnc(NCCCO)c12 | 1% | 7% | 48* | 6% | 102* | 6%
Cc1cc(C)n2nc(SCC3COc4ccccc4O3)nc2n1 (stereo not drawn) | -11% | -3% | 51* | 2% | 89* | -15%
Cc1ccnc(NC(=O)c2ccc3c(c2)C(=O)N(CC(C)C)C3=O)c1 | -3% | -5% | -2 | 0% | -11 | .
Cc1ccc(CNc2nc(C)c(C(=O)N(C)C)s2)cc1 | 3% | 6% | 28* | 1% | 65* | 7%
Cc1ccc(-c2cc(N)n3nc(-c4ccc(C)cc4)cc3n2)cc1 | 4% | -2% | -1 | 13% | 19 | 1%
C#CCOCCOCCOCCNc1nc(N2CCOCC2)nc(N2CCN(C(=O)CCCCCCCCCCNC(=O)[C@H](CO)n3cc(CCCCCN)nn3)CC2)n1 | 4% | . | . | -35% | . | .
O=C(COc1ccc(Cl)cc1Cl)Nc1ccc(C(=O)OC2CCCCC2)cc1 | -1% | . | . | -9% | . | .
Cc1ccc2c(c1)CCCN2C(=O)c1ccoc1C | -3% | -2% | -4 | 50µM* | -19 | -7%
Cc1ccc(C)c(N2CCN(C(=O)c3cc(S(=O)(=O)N4CCCCC4)cn3C)CC2)c1 | 3% | . | . | 7% | . | .
CCN1CCCC1CNC(=O)c1cc(COc2ccc(C)c(C)c2)on1 (stereo not drawn) | -4% | -3% | 32* | -26% | 53* | -17%
Cc1cccc2nc(CSc3ccc(Cl)cc3)cn12 | 2% | -18% | 49* | 0% | 91* | 0%
Cc1ccc(C(=O)CCNc2cccc(Br)c2)o1 | -14% | 8% | 16 | 56µM* | 32 | 0%
